# According to PubChem BioAssay (NCATS):
# “And” between values parts separate entries of the source, which are not always exact repeats. Identical values can stand only once. Results filed as inconclusive are left out. The source made the active and inactive calls. Unless noted, calls follow the shape of the dose curve; as a rule, active = well fitted curve in the direction sought with a large enough effect; inconclusive = small, poorly fitted or top-dose-only effect, or another doubt; inactive = no such curve, though single readings can be large; an effect the other way counts as inactive or inconclusive.
# Columns and labels:
# [1] = Cytotoxicity counterscreen for NFkB agonists and antagonists (AID 624476);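 also: cells exposed to compound for 48 hours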; also: potency is read from the fitted curve at half-maximal effect
# [2] = qHTS Assay for Identification of Small Molecule Agonists for NFkB Signaling Pathway. (AID 624478);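 also: compounds tested together with TNF alpha at its EC50 of 10 pM; 0% is about no effect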
# Procedure, shortened: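 Activators were sought in reporter cells stimulated at the TNF alpha EC50 (10 pM final). Compound and cytokine were co-incubated 5 hours at 37 C before beta-lactamase substrate detection by dual-emission fluorescence.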
# [3] = qHTS Assay for Identification of Small Molecule Antagonists for NFkB Signaling Pathway. (AID 624479; calls by dose curve;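 also: pathway stimulated with TNF alpha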; also: potency is read from the fitted curve at half-maximal effect)
# [4] = Cell Proliferation Assay against the TMD8 Cell Line (AID 651645); conditions: TMD8 DLBCL cell line proliferation/viability; at 46.1 µM (top of the series);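 also: cells exposed to compound for 48 h before reading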
# Procedure, shortened: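 Luminescent ATP read-out (CellTiter-Glo, 15 min RT) after 48 h compound exposure of log-growing TMD8 cells at 37C; percent activity scaled between DMSO as 100% and 9.2 uM bortezomib final as 0%.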
# [5] = Cell Proliferation Assay against the HBL1 Cell Line (AID 651646); conditions: HBL1 DLBCL cells; at 46.1 µM (top of the series);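 also: cells exposed to compound for 48 h before reading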
# Procedure, shortened: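 HBL1, 500 cells/well, RPMI no phenol red + 5% FBS; cpd pinned, 48 h 37C/5% CO2; CellTiter-Glo, 15 min RT, luminescence. % activity: DMSO = 100%, bortezomib 9.2 uM final = 0%.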
# [6] = Cell Proliferation Assay against the TMD8 Cell Line (Caspase readout at 16 hrs) (AID 651712); also: potency is read from the fitted curve at half-maximal effect
# Procedure, shortened: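 Caspase-Glo luminescence after 16 h compound exposure of TMD8 cells, 37 °C, 5% CO2. Medium: RPMI without phenol red, 5% FBS. Normalisation: DMSO = 0%, bortezomib 9.2 uM final = 100%.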
# [7] = Cell Proliferation Assay against the TMD8 Cell Line (Caspase readout at 8 hrs) (AID 651713); also: potency is read from the fitted curve at half-maximal effect
# Procedure, shortened: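 Caspase 3/7 activation in ABC DLBCL TMD8 cells is measured by luminescence after an 8 h compound exposure at 37C. Relative light units are scaled between DMSO (0%) and 9.2 uM final bortezomib (100%).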
Compound,Potency [1],outcome [2],Potency [3],viability (% of control) [4],"viability, percent of control [5]",Potency [6],Potency [7]
COc1ccc(C=Cc2cc(OC)c(OC)c(OC)c2)cc1O,inactive,inactive,inactive,0.872%,20.5%,1.5 nM (active),–
CCCCc1nc2cc(C=CC(=O)NO)ccc2n1CCN(CC)CC,14.8 µM (active),inactive,–,1.77%,1.9%,332 nM (active),–
Nc1nc(Nc2ccc(S(N)(=O)=O)cc2)nn1C(=O)c1c(F)cccc1F,9.35 µM (active),inactive,0.473 µM (active),6.19%,49.5%,5260 nM (active),14.8 µM (active)
Nc1ccccc1NC(=O)c1ccc(CNc2nccc(-c3cccnc3)n2)cc1,14.8 µM (active),inactive,0.15 µM (active),2.31%,4.64%,20900 nM (active),–
CC(C)[C@H](C(=O)Nc1ccc(C(=O)NO)cc1)c1ccccc1,18.7 µM (active),inactive,inactive,0.267%,0.0861%,166 nM (active),–
COc1cc(OC2CCN(C)CC2)ccc1Nc1ncc2c(n1)n(C1CCCC1)c(=O)n2C,inactive,inactive,–,56.7%,38.2%,–,–
CCN1CCN(CC(=O)Nc2ccc(-c3cccc4c(=O)cc(N5CCOCC5)oc34)c3sc4ccccc4c23)CC1,5.9 µM (active),inactive,13.3 µM (active),0.621%,0.638%,469 nM (active),–
C[C@]1(CO)CN(c2cc(C(=O)Nc3ccc4c(c3)-c3c(c(C(N)=O)nn3-c3ccc(F)cc3)CC4)c(Cl)cn2)C[C@@]1(C)CO,inactive,inactive,5.95 µM (active),18.6%,23.3%,14800 nM (active),–
CC(C)c1ccccc1Cc1cc(C(=O)Nc2ccc(S(=O)(=O)c3ccccc3C(C)(C)C)cc2)c(O)c(O)c1O,14.8 µM (active),inactive,13.3 µM (active),9.33%,21.6%,6620 nM (active),–
CN1CCN(c2cc(C(=O)Nc3ccc4c(c3)-c3c(c(C(N)=O)nn3-c3ccc(F)cc3)CC4)c(Cl)cn2)CC1,inactive,inactive,–,0.112%,0.345%,–,–
CN1CCN(c2ccc3nc(-c4c(N)c5c(F)cccc5[nH]c4=O)[nH]c3c2)CC1,16.6 µM (active),inactive,0.421 µM (active),-0.299%,0.538%,–,–
CC1(C)CCC(c2ccc(Cl)cc2)=C(CN2CCN(c3ccc(C(=O)NS(=O)(=O)c4ccc(N[C@H](CCN5CCOCC5)CSc5ccccc5)c(S(=O)(=O)C(F)(F)F)c4)cc3)CC2)C1,4.18 µM (active),inactive,14.9 µM (active),1.35%,3.35%,–,–
Cc1[nH]nc2ccc(-c3cncc(OC[C@@H](N)Cc4ccccc4)c3)cc12,4.69 µM (active),inactive,0.168 µM (active),-0.774%,4.82%,1320 nM (active),–
C[C@@H]1CN(CC(=O)Nc2ccc3c(c2)Cc2cccc(-c4cc(=O)cc(N5CCOCC5)o4)c2S3)C[C@H](C)O1,inactive,inactive,inactive,26.2%,56.7%,–,23.5 µM (active)
COCCn1c2c([n+](Cc3cnccn3)c1C)C(=O)c1ccccc1C2=O,0.0118 µM (active),inactive,–,1.68%,1.98%,inactive,–
Cc1[nH]c2ccccc2c1CCNCc1ccc(C=CC(=O)NO)cc1,0.332 µM (active),inactive,–,1.52%,-0.0299%,33.2 nM (active),–
COc1cc2c(Oc3ccc(-c4cnc(Nc5ccc(F)cc5)n(C)c4=O)cc3F)ccnc2cc1OCCCN1CCOCC1,29.6 µM (active),inactive,18.8 µM (active),1.34%,1.76%,16600 nM (active),–
CC1(C)OC2=C(C(=O)c3ccccc3C2=O)[C@H](NCc2ccccc2)[C@H]1O,5.26 µM (active),inactive,3.75 µM (active),5.62%,6.45%,inactive,–
COC(=O)c1ccc2c(C(=Nc3ccc(N(C)C(=O)CN4CCN(C)CC4)cc3)c3ccccc3)c(O)[nH]c2c1,23.5 µM (active),inactive,–,1.41%,2.34%,469 nM (active),–
O=C(NCCCNc1nc(Nc2cccc(NC(=O)N3CCCC3)c2)ncc1I)c1cccs1,–,inactive,9.43 µM (active) and 5.3 µM (active),1.52% and 1.4%,26.8% and 21.3%,13.2 µM (active) and 5.9 µM (active),–
C[C@@]12O[C@@H](C[C@]1(O)CO)n1c3ccccc3c3c4c(c5c6ccccc6n2c5c31)CNC4=O,3.32 µM (active),–,–,1.51%,3.21%,–,–
CC1=C(CO)C(=O)O[C@@H]([C@@H](C)[C@H]2CC[C@H]3[C@@H]4C[C@H]5O[C@]56[C@@H](O)C=CC(=O)[C@]6(C)[C@@H]4CC[C@]23C)C1,3.32 µM (active),–,1.49 µM (active),0.616%,1.69%,inactive,inactive
COc1ccc(CC2SC(=O)NC2=O)cc1C(=O)NCc1ccc(C(F)(F)F)cc1 (centres undefined),inactive,–,inactive,71.9%,66%,–,–
C=C1C(=CC=C2CCCC3(C)[C@@H]([C@H](C)C=CC=CC(O)(CC)CC)CC[C@@H]23)C[C@@H](O)C[C@@H]1O (some centres undefined),23.5 µM (active),–,16.8 µM (active),3.4%,2.25%,–,–
C=CC(=O)Nc1cc2c(Nc3ccc(F)c(Cl)c3)ncnc2cc1C#CC(C)(C)N1CCN(C)CC1,7.43 µM (active),–,4.73 µM (active),-0.868%,0.0807%,–,–

Compound,Potency [1],outcome [2],Potency [3],viability (% of control) [4],"viability, percent of control [5]",Potency [6],Potency [7]
Clc1ccc2ncc(-c3cccc(NC4CNC4)n3)n2c1,–,inactive,6.68 µM (active),1.46%,34.2%,–,–
Cn1cc(-c2[nH]c3cc(NC(=O)[C@H](N)C4CCCCC4)cc4c3c2C=NNC4=O)cn1,–,inactive,inactive,2.55%,21.5%,166 nM (active),–
NC(=O)Nc1cc(-c2cccc(F)c2)sc1C(=O)N[C@H]1CCCNC1,1.32 µM (active),–,14.9 µM (active),5.07%,19.6%,41.8 nM (active),–
Cc1nc2cnc3ccc(C#Cc4cccnc4)cc3c2n1-c1ccc(C(C)(C)C#N)cc1,inactive,–,–,0.22%,0.379%,–,26.4 µM (active)
CS(=O)(=O)N1CCN(Cc2cc3nc(-c4cccc5[nH]ncc45)nc(N4CCOCC4)c3s2)CC1,–,inactive,–,–,–,–,–
C=CC(=O)Nc1cc2c(Nc3ccc(F)c(Cl)c3)ncnc2cc1OCCCN1CCOCC1,23.5 µM (active),–,16.8 µM (active),0.581%,0.769%,–,–
CCCCCN(CCC12CC3CC(CC(C3)C1)C2)C(=O)NCCCc1ccncc1,23.5 µM (active),–,21.1 µM (active),1.96%,1.97%,–,23.5 µM (active)
Nc1nccc(Oc2ccc(NC(=O)c3c[nH]cc(-c4ccc(F)cc4)c3=O)cc2F)c1Cl,18.7 µM (active),–,5.95 µM (active),4.79%,14.4%,inactive,inactive
COc1ccc2c(c1)CC[C@@H](CN(C)CC(=O)O)[C@H]2c1ccccc1,inactive,–,inactive,118%,98.5%,inactive,inactive
COc1ccc(OC)c(-c2nnc3ccc(-c4ccc(OC)c(O[C@@H]5CCOC5)c4)nn23)c1,inactive,–,–,15.1%,42.3%,20900 nM (active),–
c1ccc2c(CCNc3ccc(Nc4ccncc4)cc3)c[nH]c2c1,inactive,–,10.6 µM (active),3.66%,22.1%,23500 nM (active),–
CC(=O)OCCN1C(=O)c2c(C)nc3ccc(S(=O)(=O)N4CCOCC4)cc3c2C1=O,inactive,–,inactive,94.5%,105%,inactive,–
CC(C)c1ccc(Cn2ccc3c4c(N)nc(NC5CC5)nc4ccc32)cc1,9.35 µM (active),–,16.8 µM (active),1.25%,1.62%,–,–
CC(C)C[C@H](NC(=O)CNC(=O)c1cc(Cl)ccc1Cl)B(O)O,0.0743 µM (active),–,0.0084 µM (active),4.52%,5.36%,–,–
N#Cc1c(O)c2c(-c3ccc(-c4ccccc4O)cc3)csc2[nH]c1=O,inactive,–,inactive,112%,114%,inactive,–
COc1cc2ncnc(Nc3ccc(F)c(Cl)c3)c2cc1NC(=O)C=CCN1CCCCC1,20.9 µM (active),–,16.8 µM (active),-0.755%,0.0432%,–,23.5 µM (active)
CCCCN1CCC(CNC(=O)c2c3n(c4ccccc24)CCCO3)CC1,inactive,–,inactive,–,93.7%,inactive,inactive
O=C(Nc1cc(C(F)(F)F)cc(C(F)(F)F)c1)c1cc(Cl)ccc1O,0.235 µM (active),–,–,1.86%,12.7%,296 nM (active),–
C[C@@H](Oc1cc(-c2cnn(C3CCNCC3)c2)cnc1N)c1c(Cl)ccc(F)c1Cl,inactive,inactive,–,2.18%,-0.628%,–,26.4 µM (active)
Cn1c2cc(S(C)=O)sc2c2cnn(Cc3cccc(N)c3)c(=O)c21 (centres undefined),inactive,–,16.8 µM (active),110%,93.3%,inactive,inactive
CC[C@@H]1C(=O)N(C)c2cnc(Nc3ccc(C(=O)NC4CCN(C)CC4)cc3OC)nc2N1C1CCCC1,16.6 µM (active),–,13.3 µM (active),4.43%,5.81%,1180 nM (active),29.6 µM (active)
Cc1ccc(C(=O)Nc2ccc(CN3CCN(C)CC3)c(C(F)(F)F)c2)cc1C#Cc1cnc2cccnn12,20.9 µM (active),–,2.66 µM (active),1.83%,2.46%,662 nM (active),23.5 µM (active)
O=C(O)c1ccc2cc(-c3ccc(O)c(C45CC6CC(CC(C6)C4)C5)c3)ccc2c1,0.118 µM (active),–,14.9 µM (active),2.27%,1.91%,–,–
C#Cc1cccc(Nc2ncnc3cc(OC)c(OCCCCCCC(=O)NO)cc23)c1,2.64 µM (active),–,16.8 µM (active),-0.46%,1.91%,148 nM (active),–
O=C(C=Cc1c(C(=O)O)[nH]c2cc(Cl)cc(Cl)c12)Nc1ccccc1,inactive,–,inactive,103%,112%,inactive,–
